# Values joined by “and” are separate entries in the source; they are usually repeats but may differ in a detail not shown here. Equal values may be shown once. Inconclusive results are not listed. Where a call stands in place of a potency, no number is given. Where a structure was tested more than once in an assay, its records may differ in their call. Active and inactive are the calls of the source. Unless noted, calls come from the whole dose curve; as a rule, active = well fitted curve in the direction sought with a large enough effect in the repeat runs; inconclusive = weak or mixed curves; inactive = no such curve, though single readings can be large; an effect the other way counts as inactive or inconclusive.
# How the values were obtained:
# [1] = target: Estrogen receptor beta (Homo sapiens) (UniProt Q92731); assay: qHTS assay to identify small molecule agonists of the estrogen receptor beta (ER-beta) signaling pathway (AID 1259377; active = well fitted activation curve with a large enough effect in the signal ratio in the repeat runs, not every such curve was filed as active; the % refers to the signal ratio; note: potency is the fitted concentration of half-maximal effect)
# Procedure, shortened: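 Ratiometric beta-lactamase FRET read-out came after 2 h substrate loading at room temperature. It followed 16 h compound treatment at 37C of GripTite HEK293T cells carrying a UAS-bla reporter, plated in 2% charcoal-stripped FBS medium.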
# [2] = target: Estrogen receptor beta (Homo sapiens) (UniProt Q92731); assay: qHTS assay to identify small molecule antagonists of the estrogen receptor beta (ER-beta) signaling pathway (AID 1259378; active = well fitted inhibition curve with a large enough effect in the signal ratio in the repeat runs, not every such curve was filed as active; the % refers to the signal ratio; note: potency is the fitted concentration of half-maximal effect)
# Procedure, shortened: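 Antagonist mode: compounds added to beta-lactamase reporter HEK293T ER-beta-UAS cells stimulated with E2 (1nM final), 16 hr at 37C. LiveBLAzer B/G FRET substrate, 2 hours room temperature, fluorescence read-out.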
# [3] = qHTS assay to identify small molecule agonists of the androgen receptor (AR) signaling pathway in the presence of an antagonist - cell viability counter screen (AID 1259379);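 note: MDA-kb2 human breast cancer cells carrying an MMTV luciferase reporter; series mostly up to about 92 µM; nearly all actives have a fitted effect of over 25% in size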
# Procedure, shortened: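 MDA-kb2 viability measured by CellTiter-Fluor fluorescence in the same wells as the luciferase signal; nilutamide 3.0uM final; 15-point compound titration; 16 hr at 37C.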
# [4] = qHTS assay to identify small molecule agonists of the estrogen receptor beta (ER-beta) signaling pathway - cell viability counter screen (AID 1259380); note: nearly all actives have a fitted effect of over 30% in size
# Procedure, shortened: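 Measured: luminescence from CellTiter-Glo after 30 min at room temperature, added to wells already read for the LiveBLAzer FRET reporter (2 hr substrate); ER-beta-UAS-bla HEK293T cells had 16 hr compound treatment at 37C, 5% CO2.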
# [5] = target: Androgen receptor (Homo sapiens) (UniProt P10275); assay: qHTS assay to identify small molecule agonists of the androgen receptor (AR) signaling pathway in the presence of an antagonist (AID 1259381; calls by dose curve; note: nearly all actives have a fitted effect of over 15% in size; note: potency is the fitted concentration of half-maximal effect)
# Procedure, shortened: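 Luminescent ONE-Glo read, 30min at room temperature, follows 16hr compound exposure (15 concentrations) of MDA-kb2 cells at 37C, 0% CO2, with nilutamide added at 3.0uM final.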
# [6] = qHTS assay to identify small molecule agonists or antagonists of the thyroid stimulating hormone receptor (TSHR) signaling pathway - wild type cell line counter screen (AID 1259384; calls by dose curve)
# Procedure, shortened: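 Counter screen in untransfected Hek293: compounds (15-point titration, triplicate) plus phosphodiesterase inhibitor Ro20-1724 added after 18 h plating; 30 min RT. Intracellular cAMP via competitive d2/cryptate immunoassay, 1 h incubation.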
# [7] = qHTS assay to identify small molecule agonists of the estrogen receptor alpha (ER-alpha) signaling pathway in the presence of an antagonist - cell viability counter screen (AID 1259386);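 note: series mostly up to about 92 µM; cells exposed to compounds for 22 h at 37 °C before the viability read; nearly all actives have a fitted effect of over 30% in size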
# Procedure, shortened: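 The test measures whether compounds kill ER-alpha reporter cells (VM7Luc4E2) under antagonist co-treatment (ICI-182,780, 10.0nM). Fluorescence from CellTiter-Fluor is read after a 22hr exposure.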
# [8] = qHTS assay to identify small molecule antagonists of the estrogen receptor beta (ER-beta) signaling pathway - cell viability counter screen (AID 1259382);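 note: HEK293T cells carrying ER-beta-UAS-bla reporter stimulated with estradiol; series mostly up to about 92 µM; nearly all actives have a fitted effect of over 55% in size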
# Procedure, shortened: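 Readout: luminescence, CellTiter-Glo, same wells as bla assay. System: ER-beta-UAS-bla GripTite HEK293T, 2% charcoal-stripped FBS. Exposure: compounds plus 1nM 17-beta-estradiol, 16 hr, 37C.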
# [9] = target: Estrogen receptor (Homo sapiens) (UniProt P03372); assay: qHTS assay to identify small molecule agonists of the estrogen receptor alpha (ER-alpha) signaling pathway in the presence of an antagonist (AID 1259383; calls by dose curve; note: nearly all actives have a fitted effect of over 15% in size; note: potency is the fitted concentration of half-maximal effect; for activation: top concentration of the series differs between compounds)
# Procedure, shortened: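 Quantitative HTS confirmation: compounds titrated at 15 concentrations onto estrogen-deprived VM7Luc4E2 cells carrying a four-ERE luciferase construct, with ICI-182,780 present at 10.0nM final. Signal is luminescence after 22hr exposure.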
# [10] = target: Thyrotropin receptor (Homo sapiens) (UniProt P16473); assay: qHTS assay to identify small molecule antagonists of the thyroid stimulating hormone receptor (TSHR) signaling pathway (AID 1259385; calls by dose curve; note: nearly all actives have a fitted effect of over 20% in size)
# Procedure, shortened: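 Antagonist mode: compound-treated TSHR-expressing HEK293 cells were stimulated with 1.5 ng/mL TSH (final) in presence of Ro20-1724 for 30 min at RT. HTRF cAMP detection after 1 h; each compound tested at 15 concentrations, triplicate.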
# Chain of Thyrotropin receptor (Homo sapiens) (P16473 whole entry, looked up): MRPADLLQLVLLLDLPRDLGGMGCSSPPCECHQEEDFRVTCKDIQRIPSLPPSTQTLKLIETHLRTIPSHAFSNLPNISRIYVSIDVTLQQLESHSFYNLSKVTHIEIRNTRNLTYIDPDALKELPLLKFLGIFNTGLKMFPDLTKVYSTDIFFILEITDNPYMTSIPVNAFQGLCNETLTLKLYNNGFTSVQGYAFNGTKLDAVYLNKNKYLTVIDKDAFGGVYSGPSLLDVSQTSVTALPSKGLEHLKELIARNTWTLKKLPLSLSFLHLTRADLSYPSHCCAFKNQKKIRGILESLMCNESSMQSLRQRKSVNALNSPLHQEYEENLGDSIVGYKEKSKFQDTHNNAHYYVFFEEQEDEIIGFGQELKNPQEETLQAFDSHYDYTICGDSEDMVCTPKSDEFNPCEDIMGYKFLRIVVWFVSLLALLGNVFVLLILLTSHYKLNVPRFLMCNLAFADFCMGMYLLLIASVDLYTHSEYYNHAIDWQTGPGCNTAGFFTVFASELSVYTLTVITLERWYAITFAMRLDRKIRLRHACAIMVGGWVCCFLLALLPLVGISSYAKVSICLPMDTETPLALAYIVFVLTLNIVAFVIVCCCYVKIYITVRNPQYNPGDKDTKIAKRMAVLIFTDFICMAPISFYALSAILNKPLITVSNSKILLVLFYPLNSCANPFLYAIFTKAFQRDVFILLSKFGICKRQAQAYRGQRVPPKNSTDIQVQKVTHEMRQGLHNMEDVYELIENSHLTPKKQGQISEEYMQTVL
# Chain of Estrogen receptor (Homo sapiens) (P03372 whole entry, looked up): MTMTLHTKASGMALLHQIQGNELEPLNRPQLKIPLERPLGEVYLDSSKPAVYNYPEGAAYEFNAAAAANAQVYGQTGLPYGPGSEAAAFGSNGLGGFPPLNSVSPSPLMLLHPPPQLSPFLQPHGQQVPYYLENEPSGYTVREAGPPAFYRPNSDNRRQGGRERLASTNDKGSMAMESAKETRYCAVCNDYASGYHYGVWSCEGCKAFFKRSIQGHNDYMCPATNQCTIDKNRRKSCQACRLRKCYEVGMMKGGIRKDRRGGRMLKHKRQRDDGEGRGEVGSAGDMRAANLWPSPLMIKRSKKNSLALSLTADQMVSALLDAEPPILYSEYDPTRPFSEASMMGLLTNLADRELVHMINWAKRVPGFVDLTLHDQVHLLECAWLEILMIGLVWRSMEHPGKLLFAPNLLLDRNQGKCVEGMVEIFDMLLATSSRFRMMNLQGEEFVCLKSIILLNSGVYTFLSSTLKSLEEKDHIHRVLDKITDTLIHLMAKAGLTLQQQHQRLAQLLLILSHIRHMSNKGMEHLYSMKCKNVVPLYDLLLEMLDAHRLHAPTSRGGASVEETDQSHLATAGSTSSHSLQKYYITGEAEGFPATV
# Chain of Androgen receptor (Homo sapiens) (P10275 whole entry, looked up): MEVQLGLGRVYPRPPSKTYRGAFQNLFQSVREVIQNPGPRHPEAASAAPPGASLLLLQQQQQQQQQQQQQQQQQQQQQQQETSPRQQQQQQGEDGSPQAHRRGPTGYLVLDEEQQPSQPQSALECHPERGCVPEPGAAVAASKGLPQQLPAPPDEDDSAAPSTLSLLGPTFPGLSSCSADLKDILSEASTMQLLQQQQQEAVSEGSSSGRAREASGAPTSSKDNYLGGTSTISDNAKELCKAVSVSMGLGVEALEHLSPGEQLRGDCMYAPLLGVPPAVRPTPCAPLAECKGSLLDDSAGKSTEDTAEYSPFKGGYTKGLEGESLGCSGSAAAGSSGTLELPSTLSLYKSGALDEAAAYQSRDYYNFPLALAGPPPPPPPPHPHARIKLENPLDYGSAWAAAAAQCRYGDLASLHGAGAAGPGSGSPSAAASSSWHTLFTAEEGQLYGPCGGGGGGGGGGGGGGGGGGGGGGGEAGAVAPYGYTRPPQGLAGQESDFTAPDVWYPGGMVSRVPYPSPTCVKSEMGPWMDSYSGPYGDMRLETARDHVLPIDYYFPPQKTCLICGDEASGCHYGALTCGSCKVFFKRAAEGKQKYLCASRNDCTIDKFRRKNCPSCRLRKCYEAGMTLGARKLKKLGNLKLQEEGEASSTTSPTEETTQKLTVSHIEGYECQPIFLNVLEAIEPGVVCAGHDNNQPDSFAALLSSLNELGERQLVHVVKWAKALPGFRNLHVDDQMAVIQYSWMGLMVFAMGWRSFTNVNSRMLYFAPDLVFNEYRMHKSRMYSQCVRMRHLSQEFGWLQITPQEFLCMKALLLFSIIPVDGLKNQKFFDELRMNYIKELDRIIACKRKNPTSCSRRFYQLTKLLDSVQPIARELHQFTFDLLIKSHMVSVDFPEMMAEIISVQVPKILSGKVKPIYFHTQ
# Chain of Estrogen receptor beta (Homo sapiens) (Q92731 whole entry, looked up): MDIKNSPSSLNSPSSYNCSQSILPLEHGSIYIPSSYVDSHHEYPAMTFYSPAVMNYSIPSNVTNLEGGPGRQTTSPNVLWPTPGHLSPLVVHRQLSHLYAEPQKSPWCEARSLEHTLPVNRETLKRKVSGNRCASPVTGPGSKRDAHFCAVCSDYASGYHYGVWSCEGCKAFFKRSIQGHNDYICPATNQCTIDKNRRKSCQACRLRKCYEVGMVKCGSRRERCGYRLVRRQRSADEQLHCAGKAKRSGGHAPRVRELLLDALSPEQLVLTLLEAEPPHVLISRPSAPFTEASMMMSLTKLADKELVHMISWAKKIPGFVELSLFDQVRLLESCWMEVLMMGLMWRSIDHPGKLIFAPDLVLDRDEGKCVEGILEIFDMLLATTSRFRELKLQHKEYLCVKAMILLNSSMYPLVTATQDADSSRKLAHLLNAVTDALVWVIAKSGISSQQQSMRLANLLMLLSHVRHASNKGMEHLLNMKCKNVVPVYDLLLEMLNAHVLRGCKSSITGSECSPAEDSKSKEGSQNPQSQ
SMILES,Potency [1],Potency [2],Potency [3],Potency [4],Potency [5],outcome [6],Potency [7],outcome [8],Potency [9],outcome [10]
CN/C(=C\[N+](=O)[O-])NCCSCc1csc(CN(C)C)n1,inactive,inactive,inactive,inactive,inactive,inactive,inactive,,,
COc1ccccc1OCC(O)CO (configuration not stated),inactive,inactive,inactive,inactive,inactive,inactive,inactive,inactive,,
NCCN1CCNCC1,inactive,inactive,inactive,inactive,,inactive,inactive,inactive,inactive,inactive
CCCCCC(=O)O,inactive,inactive,inactive,inactive,inactive,inactive,inactive,inactive,inactive,
OCc1ccccc1,inactive,inactive,inactive,inactive,inactive,inactive,inactive,inactive,inactive,inactive
CN(C)CCOC(=O)COc1ccc(Cl)cc1,inactive,inactive,inactive,inactive,,inactive,inactive,inactive,,inactive
COc1ccc(N)c(C)c1,inactive,inactive,inactive,inactive,,inactive,inactive,inactive,inactive,inactive
O=C(O)Cn1c(=O)n(Cc2ccc(Br)cc2F)c(=O)c2ccc(Cl)cc21,inactive,inactive,inactive,inactive,inactive,inactive,inactive,,inactive,
CCOC(=O)n1ccn(C)c1=S,inactive,inactive,inactive,inactive,,inactive,inactive,inactive,inactive,inactive
CCCCCCCCCCN,inactive,inactive,inactive,inactive,,inactive,inactive,inactive,,inactive
Nc1nc(N)nc(-c2ccccc2)n1,inactive,inactive,inactive,inactive,,inactive,inactive,inactive,inactive,
CC(=O)OCc1ccccc1,inactive,inactive,inactive,inactive,inactive,inactive,inactive,inactive,139 nM (active) and inactive,
O=c1[nH]cnc2[nH]ncc12,inactive,22.2 µM (active) and inactive,inactive,inactive,,,inactive,inactive,inactive,
CCOCCOCCOCCO,inactive,inactive,inactive,inactive,,inactive,inactive,inactive,,inactive
CCNc1ccccc1,inactive,inactive,inactive,inactive,inactive,inactive,inactive,inactive,,
CC(C)(C)c1cc(Cc2cc(C(C)(C)C)c(O)c(C(C)(C)C)c2)cc(C(C)(C)C)c1O,inactive,inactive,inactive,inactive,,inactive,inactive,inactive,inactive,inactive
CC(C)OP(=O)(CP(=O)(OC(C)C)OC(C)C)OC(C)C,inactive,inactive,inactive,inactive,,,inactive,inactive,inactive,
CC(=O)CC(C)(C)O,inactive,inactive,inactive,inactive,inactive,inactive,inactive,inactive,inactive,inactive
C[C@]12CCC(=O)C=C1CC[C@@H]1[C@@H]2[C@@H](O)C[C@@]2(C)[C@H]1CC[C@]2(O)C(=O)CO,inactive,inactive,inactive,inactive,246 nM (active) and 150 nM (active),inactive,inactive,,,
C[Si]1(C)O[Si](C)(C)O[Si](C)(C)O[Si](C)(C)O1,inactive,inactive,inactive,inactive,,inactive,inactive,inactive,inactive,inactive
CCNC(=S)NCC,inactive,inactive,inactive,inactive,,inactive,inactive,inactive,inactive,

SMILES,Potency [1],Potency [2],Potency [3],Potency [4],Potency [5],outcome [6],Potency [7],outcome [8],Potency [9],outcome [10]
CC(=O)Oc1ccc(C)cc1,inactive,inactive,inactive,inactive,inactive,,inactive,inactive,inactive,
CC(C)CC(=O)CC(C)CC(C)C (configuration not stated),inactive,inactive,inactive,inactive,inactive,inactive,inactive,inactive,,inactive
O=C(O)/C=C/C(=O)O,inactive,inactive,inactive,inactive,,inactive,inactive,inactive,,inactive
Cc1ccc(C(C)C)c(O)c1,inactive,inactive,inactive,inactive,,,inactive,inactive,inactive,
Cc1ccc([N+](=O)[O-])cc1S(=O)(=O)O,inactive,inactive,inactive,inactive,inactive,inactive,inactive,inactive,inactive,inactive
CCOC(=O)c1ccc(N)cc1,inactive,inactive,inactive,inactive,,inactive,inactive,inactive,,inactive
CC(=O)OCCOC(C)=O,inactive,inactive,inactive,inactive,,inactive,inactive,inactive,inactive,inactive
O=[N+]([O-])c1ccc2nc[nH]c2c1,inactive,inactive,inactive,inactive,,inactive,inactive,inactive,inactive,inactive
C=CC(C)CCCC(C)(C)O (configuration not stated),54.4 µM (active) and inactive,inactive,inactive,inactive,,inactive,inactive,inactive,inactive,inactive
CC(CCO)CC(C)(C)C (configuration not stated),inactive,inactive,inactive,inactive,inactive,inactive,inactive,inactive,inactive,inactive
C=CCc1ccc(OC)c(OC)c1,inactive,inactive,inactive,inactive,,inactive,inactive,inactive,,inactive
C=C(C)C(=O)OCC(C)C,inactive,inactive,inactive,inactive,,inactive,inactive,inactive,inactive,inactive
O=C(O)c1ccc(S(=O)(=O)N(Cl)Cl)cc1,inactive,inactive,inactive,inactive,,inactive,inactive,inactive,inactive,inactive
CC(C)CC(C)O (configuration not stated),inactive,inactive,inactive,inactive,,inactive,inactive,inactive,inactive,
O=C1CCCC1,inactive,inactive,inactive,inactive,,,inactive,inactive,inactive,
CSc1ccc(Cl)cc1,inactive,inactive,inactive,inactive,inactive,inactive,inactive,,inactive,inactive
OCc1cccc(Oc2ccccc2)c1,,,,,inactive,,,,,
CCNc1cccc(C)c1,,,inactive,inactive,,inactive,inactive,,inactive,inactive
CCCCCCC=O,,,inactive,inactive,,inactive,inactive,,inactive,
Cc1ccc2ncccc2c1,,,inactive,inactive,,inactive,inactive,,inactive,
O=C(O)c1cc2ccccc2cc1O,,,inactive,inactive,inactive,inactive,inactive,,inactive,

SMILES,Potency [1],Potency [2],Potency [3],Potency [4],Potency [5],outcome [6],Potency [7],outcome [8],Potency [9],outcome [10]
CCCCCCCC=O,,,inactive,inactive,,,inactive,inactive,inactive,
O=C(O)CCCCCCCCC(=O)O,,,inactive,inactive,,inactive,inactive,inactive,,
CC1(C)NC(=O)NC1=O,,,inactive,inactive,,inactive,inactive,inactive,inactive,
COCCCN,,,inactive,inactive,,inactive,inactive,inactive,inactive,inactive
O=C(OCC1CCC2OC2C1)C1CCC2OC2C1 (configuration not stated),,,inactive,inactive,,inactive,,inactive,inactive,inactive
CC(C)=CCl,,,inactive,inactive,,inactive,inactive,inactive,inactive,inactive
O=C(O)c1ccc(C(=O)O)c(C(=O)O)c1,,,inactive,inactive,inactive,inactive,inactive,,inactive,inactive
CC(C)c1cccc(C(C)C)c1,,,inactive,inactive,,inactive,inactive,inactive,inactive,
CC(O)CC(C)(C)O (configuration not stated),,,inactive,inactive,,,inactive,inactive,,
CCOCC(=O)O,,,inactive,inactive,,inactive,inactive,,inactive,inactive
C=C(C)CNCC,,,inactive,inactive,,inactive,inactive,inactive,,inactive
CC(C)CCCCCCCOC(=O)CCCCC(=O)OCCCCCCCC(C)C,,,inactive,inactive,,inactive,inactive,inactive,,
NC(=S)NNC(N)=S,,,inactive,inactive,,inactive,inactive,inactive,,inactive
CC1(C)CC(N)CC(C)(CN)C1 (configuration not stated),,,inactive,inactive,,inactive,inactive,inactive,13.9 µM (active) and inactive,
CCCOC(=O)c1ccccc1,,,inactive,inactive,,inactive,inactive,inactive,,
CC(C)OC(=O)COc1ccc(Cl)cc1Cl,,,inactive,inactive,,inactive,inactive,inactive,inactive,inactive
O=S(=O)(O)c1ccccc1,,,inactive,inactive,,inactive,inactive,inactive,,inactive
C=CC(=O)OCCC(=O)O,,,inactive,inactive,,inactive,inactive,inactive,inactive,
O=C1C(c2[nH]c3ccccc3c2O)=Nc2ccccc21,,inactive,inactive,inactive,,inactive,inactive,inactive,,
